Hit rate of the full screen: of about 53,000 sequences, about 3,700 (7%) were called active. The entries come from a sample that favours actives as a whole. Unmarked numbers belong to inactive results.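 Rule for the calls: active = gene knockdowns whose robust z-score for IL-1 alpha signal is at least 2 or at most -2, so actives lie on both sides; inactive = the rest.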
Assay: Components of the Cytosolic LPS Sensing Pathway: Gene Identification via Genome-wide siRNA Screen
Settings: RAW264.7 macrophages, IL-1a HTRF, actives lie on both sides, screened at 100 nM (by protocol), cells primed 5 h with Pam3CSK4 first
From the text: Non-canonical inflammasome activation by cytosolic LPS is a critical component of the host response to Gram-negative bacterial infection, however we lack a comprehensive understanding of the cellular processes that control this pathway. Here we describe a genome-wide siRNA screen to identify genes regulating the mouse macrophage IL-1 alpha response to cytosolic LPS.
RAW264.7 cells were maintained in complete DMEM media, comprising DMEM with 4.5 g/L glucose, 10% FBS (Gemini Bio-Products, West Sacramento, CA), 2 mM Glutamine (Lonza) and 20 mM HEPES (Lonza), hereafter complete DMEM.
The RNAi screen was conducted in 384-well format using the Ambion Silencer Mouse Genome siRNA Library (#4391425), which consists of three unique, nonoverlapping, nonpooled siRNAs for each of 17,000 gene targets. siRNA reagents ([…]) were stamped into 384-well white flat-bottom microplates (Corning, 3570) using a Velocity11 VPrep liquid handling system (Agilent) integrated into a BioCel robotic platform (Agilent) in columns 1-22, leaving columns 23-24 empty for negative (Ambion, Negative control #1) and positive (mouse Casp4) controls, respectively. The median value of each plate's negative control column was used to normalize sample wells, and the positive control was used to assess transfection efficiency and assay performance.
Lipofectamine RNAiMAX Transfection Reagent ([…]; Invitrogen) was added in […] serum-free, antibiotic-free media to plate wells using a Thermo Scientific Matrix WellMate and Microplate Stacker. Plates were incubated for 45 min at room temperature to allow for the sufficient formation of siRNA-lipid complexes. Cells were seeded at a density of 1x10^4 cells per well in 20 microL media containing 20% (vol/vol) FBS without antibiotics. The final concentration of siRNA in each well was 100 nM. Cells were cultured for 48h at 37 degrees C in 5% CO2 before addition of […] of TLR ligand Pam3CSK4 for 5 hours. The medium was then removed, replaced with […] growth media and cell were transfected with […] of LipidA and TransIT-TKO (Mirus) for 24 hour. At the end of the LipidA treatment, […] of supernatant was transferred to a 384 Greiner Bio-one non-binding low volume plate and […] of IL-1a HTRF reagent (Cisbio, 62MIL1APEH) was added and incubated at room temperature overnight. The plates were read on an EnVision plate reader (PerkinElmer). Cell viability was measured by adding 20ul Cell Titer Glo to the original plate and running a luminescence read on the EnVision. The quantified IL-1a signal for each siRNA gene-targeted well was divided by the median of the negative control wells and multiplied by 100 to achieve a negative control normalized value for each well/siRNA. This normalized value was then used to generate a robust z-score by first taking the log of each value and then by subtracting the median and dividing by the […].

Sequence	z-score
CGACUUUUCUCAUUAUGAGTT against Ythdf1	-2.58 (active)
GGAAAAAGAACACCUUUUATT against Ints6l	-0.74
GGAGGGUGAAGAGAAUGGUTT against R3hdm2	1.14
GGCCAUGGAGAACAUAUGCTT against Trpm8	-2.09 (active)
GGGAUUCAGAGUCAAGAUUTT against Thpo	-0.275
CCAUACAUCAGUACUUACCTT against Olfr553	0.477
GCCUUCCUGAAUUUAAAGATT against Myo5b	1.33
GGCCUUCUAUUUUGUCAAUTT against Limd1	0.403
CGAUUUAAAGUAGUAGUGGTT against Dusp28	-1.13
GGCCAUUUCUAUGAAAUUATT against Olfr1016	-2 (active)
GCAUUUUAGACUCAGAAUCTT against Car3	-0.047
GGUCACCAUCAUCAUCAAUTT against Carmil1	0.484
GGAAAUGUACAAGACUGAUTT against Anxa2	2.29 (active)
GCGACAAAGCUCGUUAUGATT against Hmgb2	-2.3 (active)
AAGGAAGUCUGUCCAAGGUTT against Olfr192	-0.284
CGGAAUAUAGAAUGAAACCTT against Cd200r3	0.731
GGCUCCAGUAAUUGAUAAATT against Sycp3	-0.0955
GCAUCACUGCCACAGUGCATT against Olfr159	-0.133
CGAGGACUCAAUAGUAGCCTT against Proser3	-0.678
CGACCCUACAGAGGACAUUTT against Pik3r6	0.135
GGUCUAUCCCAUCAUGCCUTT against Clcnka	0.583
GGUCCACUUAGUGGCUUAATT against Atp5pb	-0.227
GCAGAUCAAUGACUAUAGATT against Arhgef11	0.858
GGAAAGAAGCAACCACUUCTT against 4833439L19Rik	0.403
GAUUUUUCAAAUCUUUGGCTT against Plac8	-1.52
GGAAAAGAUAACUCAGACATT against Hrg	0.727
GGAACCAGAGGACAAAGACTT against Ccdc96	-2.43 (active)
GGAUCCUGCUCAAAAAAGUTT against Arxes1	-0.431
GGGAACCAGUACAAUUACATT against Glt8d1	-0.755
GGUGAUCAACAAUGGCAAUTT against Clec4a3	1.26

Source: PubChem BioAssay AID1508600 (Functional Genomics Laboratory (NCATS/FGL), 2020)
